Numbering of substitutions follows the chain as printed.
Tests used:
Experiment in all cases: protein-binding microarray (PBM); PBM: ~300 nM protein, 6 mM HEPES pH 7.8, 80 mM KCl, 0.5 mM EDTA, 0.5 mM EGTA, 6% glycerol, 35 ng/ul poly-dIdC, 1% milk, 1 h, room temperature; Ap Aiptasia and Nv Nematostella (sea anemones) / Co Capsaspora / Aq Amphimedon (sponge) / Dm Drosophila / Hu human; RHD is the Rel homology domain; high values mean tight binding
Conditions in all cases: dsDNA, one strand shown
GST-Ap-NF-kB RHD = biological target: T1, GST-Ap-NF-kB RHD (Exaiptasia pallida (Aiptasia), UniProt A0A913YAJ5 2-422)
T1 sequence: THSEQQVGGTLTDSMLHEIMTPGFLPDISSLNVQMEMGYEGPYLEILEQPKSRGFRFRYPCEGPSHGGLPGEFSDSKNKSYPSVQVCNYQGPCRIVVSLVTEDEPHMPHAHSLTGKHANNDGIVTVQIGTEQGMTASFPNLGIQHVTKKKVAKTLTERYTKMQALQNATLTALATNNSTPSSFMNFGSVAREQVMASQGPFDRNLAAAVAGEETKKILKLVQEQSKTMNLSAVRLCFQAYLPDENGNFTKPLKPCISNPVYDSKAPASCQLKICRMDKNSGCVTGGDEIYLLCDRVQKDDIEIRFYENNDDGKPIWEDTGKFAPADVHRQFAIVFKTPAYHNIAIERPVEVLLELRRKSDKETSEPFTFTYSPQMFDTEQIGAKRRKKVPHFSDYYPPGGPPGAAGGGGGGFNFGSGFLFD

[1] = biological target: T2, GST-Nv-NF-kB (Cys allele) (Nematostella vectensis, UniProt E5G601 2-411)
T2 sequence: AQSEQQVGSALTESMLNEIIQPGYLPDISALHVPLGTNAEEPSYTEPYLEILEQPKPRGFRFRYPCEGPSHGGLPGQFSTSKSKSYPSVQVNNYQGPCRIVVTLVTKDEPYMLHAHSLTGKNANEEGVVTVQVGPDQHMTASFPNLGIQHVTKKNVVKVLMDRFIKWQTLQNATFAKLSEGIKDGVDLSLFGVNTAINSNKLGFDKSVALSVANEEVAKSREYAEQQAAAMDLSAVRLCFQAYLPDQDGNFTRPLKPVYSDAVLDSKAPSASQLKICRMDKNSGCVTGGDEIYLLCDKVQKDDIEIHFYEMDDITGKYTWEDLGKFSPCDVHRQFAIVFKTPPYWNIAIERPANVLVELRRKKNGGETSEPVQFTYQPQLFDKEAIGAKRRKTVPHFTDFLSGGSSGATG

[2] = biological target: T3, GST-Nv-NF-kB (Ser allele) (Nematostella vectensis, UniProt A7UNT2 2-411)
T3 sequence: T2 sequence with Q21R, C66S, S207N, E215Q, V217A, E225K, A268E, D399E

GST-Co-NF-kB = biological target: T4, GST-Co-NF-kB (Capsaspora owczarzaki, UniProt F1ARL5 200-546)
T4 sequence: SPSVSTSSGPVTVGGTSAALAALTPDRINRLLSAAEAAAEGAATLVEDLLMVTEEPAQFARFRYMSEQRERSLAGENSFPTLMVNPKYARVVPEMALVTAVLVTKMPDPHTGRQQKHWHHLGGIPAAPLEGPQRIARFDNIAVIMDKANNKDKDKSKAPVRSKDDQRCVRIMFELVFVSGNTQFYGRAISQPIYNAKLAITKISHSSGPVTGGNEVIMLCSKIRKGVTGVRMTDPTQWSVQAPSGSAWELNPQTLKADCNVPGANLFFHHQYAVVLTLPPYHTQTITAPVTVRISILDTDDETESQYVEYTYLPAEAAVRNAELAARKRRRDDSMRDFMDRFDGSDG

GST-Dm-Relish = biological target: T5, GST-Dm-Relish (Drosophila melanogaster, UniProt Q94527 99-473)
T5 sequence: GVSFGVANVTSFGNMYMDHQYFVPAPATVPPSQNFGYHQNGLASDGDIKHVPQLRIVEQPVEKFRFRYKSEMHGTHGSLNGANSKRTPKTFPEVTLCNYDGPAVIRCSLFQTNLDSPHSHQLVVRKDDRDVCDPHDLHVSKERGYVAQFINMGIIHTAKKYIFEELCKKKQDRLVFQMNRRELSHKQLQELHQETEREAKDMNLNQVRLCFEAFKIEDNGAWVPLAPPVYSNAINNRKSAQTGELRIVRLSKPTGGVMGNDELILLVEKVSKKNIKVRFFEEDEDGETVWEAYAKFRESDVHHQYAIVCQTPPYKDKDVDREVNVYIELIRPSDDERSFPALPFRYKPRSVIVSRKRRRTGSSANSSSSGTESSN

GST-Aq-NF-kB = biological target: T6, GST-Aq-NF-kB (Amphimedon queenslandica, UniProt A9Y5G7 2-389)
T6 sequence: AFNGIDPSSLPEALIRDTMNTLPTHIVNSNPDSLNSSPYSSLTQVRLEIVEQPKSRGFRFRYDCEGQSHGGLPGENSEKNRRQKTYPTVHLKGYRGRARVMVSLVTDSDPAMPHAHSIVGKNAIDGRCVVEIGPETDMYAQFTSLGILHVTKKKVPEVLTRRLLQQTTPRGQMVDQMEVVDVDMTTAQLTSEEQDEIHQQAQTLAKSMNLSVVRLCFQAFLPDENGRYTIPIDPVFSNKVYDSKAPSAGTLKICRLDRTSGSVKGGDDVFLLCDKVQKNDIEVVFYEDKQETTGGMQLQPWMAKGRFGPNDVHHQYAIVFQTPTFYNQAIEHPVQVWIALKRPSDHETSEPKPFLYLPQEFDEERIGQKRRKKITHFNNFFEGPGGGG

GST-Hu-p50 = GST-Hu-p50 (Homo sapiens, UniProt P19838 7-356)
Sequence of GST-Hu-p50 (P19838 7-356): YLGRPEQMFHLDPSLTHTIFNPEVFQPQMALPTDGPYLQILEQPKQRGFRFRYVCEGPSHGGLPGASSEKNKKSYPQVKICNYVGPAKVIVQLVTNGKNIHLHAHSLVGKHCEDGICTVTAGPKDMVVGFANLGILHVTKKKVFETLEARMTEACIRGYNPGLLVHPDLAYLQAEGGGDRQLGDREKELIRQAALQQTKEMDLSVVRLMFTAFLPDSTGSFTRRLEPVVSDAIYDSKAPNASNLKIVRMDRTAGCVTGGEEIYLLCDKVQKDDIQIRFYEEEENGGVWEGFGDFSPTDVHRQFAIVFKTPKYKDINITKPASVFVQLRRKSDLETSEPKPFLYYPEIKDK

Sequence	binding signal (GST-Ap-NF-kB RHD)	binding signal [1]	binding signal [2]	binding signal (GST-Co-NF-kB)	binding signal (GST-Dm-Relish)	binding signal (GST-Aq-NF-kB)	binding signal (GST-Hu-p50)
CCGATTAACATCAAAAATACCCATGATGTTAATCGGGTCTTGATTCGCTTGACGCTGCTG	4.63 z-score	6.47 z-score	6.31 z-score	2.49 z-score	5.48 z-score	5.67 z-score	5.58 z-score
CCGATTAACATCAAATAATCCCCTGATGTTAATCGGGTCTTGATTCGCTTGACGCTGCTG	8.76 z-score	10 z-score	10.6 z-score	5.91 z-score	7.99 z-score	7.75 z-score	6.78 z-score
CCGATTAACATCAGGGGGGACGATGATGTTAATCGGGTCTTGATTCGCTTGACGCTGCTG	5.01 z-score	4.55 z-score	4.5 z-score	5.85 z-score	3.77 z-score	4.63 z-score	3.85 z-score
CCGATTAACATCACGGGATTCCCTGATGTTAATCGGGTCTTGATTCGCTTGACGCTGCTG	6.4 z-score	6.23 z-score	5.14 z-score	2.93 z-score	10.2 z-score	7.3 z-score	4.17 z-score
CCGATTAACATCAAAAACTCCCTTGATGTTAATCGGGTCTTGATTCGCTTGACGCTGCTG	5.39 z-score	7.94 z-score	7 z-score	1.96 z-score	6.3 z-score	7.5 z-score	5.92 z-score
CCGATTAACATCAGGGGAATCCATGATGTTAATCGGGTCTTGATTCGCTTGACGCTGCTG	8.88 z-score	9.29 z-score	9.54 z-score	5.44 z-score	9.65 z-score	7 z-score	6.48 z-score
CCGATTAACATCAGGGGGTTTAATGATGTTAATCGGGTCTTGATTCGCTTGACGCTGCTG	6.88 z-score	5.26 z-score	6.77 z-score	2.64 z-score	7.87 z-score	5.24 z-score	6.62 z-score
CCGATTAACATCAAATTGTCCCCTGATGTTAATCGGGTCTTGATTCGCTTGACGCTGCTG	4.64 z-score	5.87 z-score	6.62 z-score	6.08 z-score	2.6 z-score	4.84 z-score	4.96 z-score
CCGATTAACATCAAAGCTTTCCCTGATGTTAATCGGGTCTTGATTCGCTTGACGCTGCTG	2.54 z-score	4.28 z-score	4.2 z-score	3.59 z-score	1.47 z-score	4.07 z-score	3.46 z-score
CCGATTAACATCAAATTTCCCGTTGATGTTAATCGGGTCTTGATTCGCTTGACGCTGCTG	3.33 z-score	5.71 z-score	5.5 z-score	4.13 z-score	3.24 z-score	5.53 z-score	4.24 z-score
CCGATTAACATCAAAATCCCGGGTGATGTTAATCGGGTCTTGATTCGCTTGACGCTGCTG	3.32 z-score	2.32 z-score	2.26 z-score	1.42 z-score	6.58 z-score	3.23 z-score	3.3 z-score
CCGATTAACATCAGGGGAAATAATGATGTTAATCGGGTCTTGATTCGCTTGACGCTGCTG	6.88 z-score	8.65 z-score	11.6 z-score	9 z-score	5.53 z-score	5.68 z-score	6.58 z-score
CCGATTAACATCAGGGGGTGCACTGATGTTAATCGGGTCTTGATTCGCTTGACGCTGCTG	3.65 z-score	2.71 z-score	3.9 z-score	2.55 z-score	6.6 z-score	4.95 z-score	4.23 z-score
CCGATTAACATCAAAATATCCCCTGATGTTAATCGGGTCTTGATTCGCTTGACGCTGCTG	8.8 z-score	9.37 z-score	11 z-score	5.38 z-score	8.53 z-score	7.25 z-score	7.09 z-score
CCGATTAACATCAATCTCCCCCATGATGTTAATCGGGTCTTGATTCGCTTGACGCTGCTG	6.53 z-score	4.32 z-score	6.24 z-score	8.65 z-score	2.05 z-score	3.51 z-score	5.94 z-score
CCGATTAACATCAGGGAAGACCCTGATGTTAATCGGGTCTTGATTCGCTTGACGCTGCTG	4.49 z-score	5.72 z-score	3.5 z-score	1.33 z-score	7.97 z-score	7.06 z-score	3.16 z-score
CCGATTAACATCAGGGAATACCCTGATGTTAATCGGGTCTTGATTCGCTTGACGCTGCTG	8.89 z-score	11.2 z-score	8.44 z-score	3.79 z-score	9.63 z-score	10.2 z-score	6.01 z-score
CCGATTAACATCAGGGTTTTACCTGATGTTAATCGGGTCTTGATTCGCTTGACGCTGCTG	2.62 z-score	3.71 z-score	4.37 z-score	2.01 z-score	6.46 z-score	6.12 z-score	3.39 z-score
CCGATTAACATCACTATATTCCCTGATGTTAATCGGGTCTTGATTCGCTTGACGCTGCTG	3.08 z-score	3.16 z-score	3.56 z-score	3.19 z-score	1.62 z-score	2.6 z-score	1.77 z-score
CCGATTAACATCAACTTTTCCCCTGATGTTAATCGGGTCTTGATTCGCTTGACGCTGCTG	6.24 z-score	7.19 z-score	10 z-score	9 z-score	2.99 z-score	5.09 z-score	5.48 z-score
CCGATTAACATCAGGCGATCCCCTGATGTTAATCGGGTCTTGATTCGCTTGACGCTGCTG	5.05 z-score	4.17 z-score	5.07 z-score	1.58 z-score	6.53 z-score	5.06 z-score	3.98 z-score
CCGATTAACATCACCCACTCCCCTGATGTTAATCGGGTCTTGATTCGCTTGACGCTGCTG	4.11 z-score	2.69 z-score	3.92 z-score	2.82 z-score	1.47 z-score	3.04 z-score	3.03 z-score
CCGATTAACATCAAGGGGAATTCTGATGTTAATCGGGTCTTGATTCGCTTGACGCTGCTG	10.3 z-score	11.3 z-score	12.1 z-score	6.89 z-score	8.49 z-score	8.42 z-score	7.65 z-score
CCGATTAACATCAGGGGAAAAAATGATGTTAATCGGGTCTTGATTCGCTTGACGCTGCTG	6.24 z-score	8.26 z-score	10.4 z-score	11.1 z-score	4.87 z-score	6.42 z-score	6.22 z-score
